Assay outcomes deposited in PubChem by National Center for Advancing Translational Sciences (NCATS).
aSyn yeast inh = inhibitors of alpha-synuclein toxicity in yeast; Yeast expressing alpha-synuclein, growth rescue, BacTiter-Glo, 24 h; Potency, µM (top dose mostly 46.1 µM), usual class: activators; 370,000 compounds, 0.14% hits; AID 652106; note: nearly all actives have a fitted effect of over 65% in size
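Rescue of yeast growth: cells expressing toxic alpha-synuclein, induced in galactose at OD600 0.02, incubated with compound 24 h at 30 C. ATP luminescence quantified growth; inhibitors of toxicity appear as activators.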
FUS suppressor = suppressors of FUS proteinopathy in yeast; AID 1347120; S. cerevisiae FUS-expressing, growth rescue, OD600, 24 h; 390,000 compounds, 0.24% hits; Potency, µM (doses to about 76.6 µM), usual class: activators; note: nearly all actives have a fitted effect of over 55% in size
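Read-out: OD at 600 nm after 24hr at 30C, reporting rescue of FUS-induced yeast toxicity. Cells at OD 0.005 in galactose (2%) minimal medium; compounds tested in a dilution series; CP55940 titration from 92uM final as control.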
Abeta rescue = A-beta toxicity reversal in yeast. yeast expressing A-beta42, growth rescue, OD600, 48 h; response scale: 0% DMSO, 100% iron-clioquinol control. Potency, µM (highest dose often 46.1 µM), actives largely listed as activators. 410,000 compounds, 0.063% hits; note: nearly all actives have a fitted effect of over 55% in size
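Growth rescue measured by 600 nm absorbance after 48 h yeast culture at 30 C with compound. Values normalized between DMSO and an equimolar ferric chloride plus clioquinol control.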
TDP43 rescue = TDP-43 toxicity inhibition in yeast. Potency, µM (highest dose often 46.1 µM), most hits filed as activators. 410,000 compounds, 1.8% hits. TDP-43 expressing yeast growth rescue, BacTiter-Glo, 24 h; note: nearly all actives have a fitted effect of over 50% in size
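In this qHTS, compounds that restore growth of yeast expressing TDP-43 appear as activators. Cells (OD600=0.02, galactose medium, raffinose-pregrown) are incubated with compound 24 hr at 30 deg C and growth is quantified by BacTiter-Glo.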
pAkt inh = Akt phosphorylation inhibition | activity change, % for hits at 50 µM | 360,000 compounds, 0.32% hits | Neuro2A IGF-stimulated pAkt S473 HTRF, 20 min; hits give low values | AID 651550; in the data active = activity change below about -80%; inconclusive = mostly about -51% to -80%
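Neuro2A cells in DMEM with 0.5% FBS, overnight at 37 deg C, given compound at single 50 µM final, then IGF (6 nM final) for 20 min at 37 deg C. Lysed; phospho-Akt Ser473 by HTRF after 24 h, 665/615 ratio.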
Numbers stand for hits; n = inactive; u = inconclusive; x = no result shown; [ ] = dose if it differs, or a comment. Compounds with a hit are over-represented: about 2.3% of the library has one in this group of screens. Unless noted, calls come from the whole dose curve; as a rule, active = well fitted curve in the direction sought with a large enough effect; inconclusive = small, poorly fitted or top-dose-only effect, or another doubt; inactive = no such curve, though single readings can be large; an effect the other way counts as inactive or inconclusive.

SMILES | aSyn yeast inh | FUS suppressor | Abeta rescue | TDP43 rescue | pAkt inh
O=C(Nc1nccs1)c1ccc(-c2ccc(Cl)cc2Cl)o1 | n | n | n | n | n
COc1ccc(Nc2nc(Cl)nc(Nc3ccc(OC)cc3OC)n2)c(OC)c1 | n | n | n | n | n
CCCCn1nnnc1C(c1ccccc1)N1CCN(c2c(Cl)cncc2Cl)CC1 (centres undefined) | n | n | n | 22µM | n
O=C1N(Cc2ccccc2)c2ccccc2C1(O)c1c[nH]c2ccccc12 (centres undefined) | x | n | n | n | x
O=C(Nc1ccc(NC(=O)c2cccs2)cc1)c1ccc(Br)o1 | n | n | n | n | n
CC(C)Cn1c(/C=C/c2ccc(F)cc2)nc2ccccc21 | n | n | n | 14µM | x
Cc1nc(C)c(-c2ccc(SCc3cccc(F)c3)nn2)s1 | n | n | n | 20µM | n
O=C(CSc1ncnc2ccccc12)NCc1ccc2c(c1)OCO2 | n | n | n | n | n
CC(C)c1nnc(NC(=O)c2nc(S(=O)(=O)Cc3ccccc3)ncc2Cl)s1 | n | n | n | 8.91µM | n
Cc1ccc2c(c1)c1c(n2CC2COC(C)(C)O2)C(=O)CCC1 (centres undefined) | n | n | n | 12.6µM | n
CS/C(=N\S(=O)(=O)c1ccc(F)cc1)c1ccccc1 | n | x | x | x | x
COc1ccc(OC)c(-c2nnc3n2N=C(c2ccc(OC)c(OCC4CC4)c2)CS3)c1 | x | 28µM | n | x | x
CCn1ncc(/C=N\NC(=O)c2ccc3c(c2)c(C)c(C)n3Cc2ccccc2)c1C | n | u | n | n | n
O=C(COc1ccc(Br)cc1Br)NC(=S)N1CCCc2ccccc21 | n | n | n | n | -92%
O=C(Cc1ccccc1[N+](=O)[O-])OCC(=O)c1ccccc1Br | n | n | n | 12.6µM | n
CCn1c2ccccc2c2nnc(SCc3ccccc3)nc21 | n | n | n | 25µM | n
O=C(NC1CCCC1)c1cc2c(ccc3ccccc32)o1 | n | x | n | n | n
CC(=O)Nc1cc(C(F)(F)F)ccc1Oc1cccc(Br)c1 | n | n | n | 11µM | n
Cc1ccc(Cc2nc3ccccc3nc2SCC(=O)N2CCCc3ccccc32)cc1 | x | n | n | n | x
CC(C)c1ccc(S(=O)(=O)c2nnn3c2nc(N2CCN(C)CC2)c2sccc23)cc1 | x | n | n | n | x
O=C(CSc1n[nH]c(-c2ccc(F)cc2)n1)NCCc1ccccc1 | x | n | n | n | x
Cc1ccc(S(=O)(=O)N2CCN(c3nc(-c4cccs4)cc4ccccc34)CC2)cc1 | n | x | x | x | x
O=C1NC2(CCCCCC2)N=C1c1ccc(F)cc1 | n | n | n | 16µM | n
COC(=O)[C@@]1(Cc2ccc(OC)cc2)[C@H]2c3cc(C(=O)N4CCCC4)n(Cc4ccc(S(C)(=O)=O)cc4)c3C[C@H]2CN1C(=O)c1ccccc1 | n | 25µM | n | n | n
COc1cc(-c2nc3ccc(C)cn3c2Nc2ccc(Cl)cc2)ccc1O | x | n | n | n | x
SMILES | aSyn yeast inh | FUS suppressor | Abeta rescue | TDP43 rescue | pAkt inh
CC1(C(=O)NCc2cccc(C(F)(F)F)c2)CCN1Cc1ccc(-c2ccccc2)o1 (centres undefined) | 20µM | n | n | n | n
Cc1cccc(NC(=O)C(Cc2ccccc2)n2cccc2)c1C (centres undefined) | x | n | n | u | x
Cc1nc(N2CCCC2)ncc1C(=O)N1CCN(c2ccc(Cl)cc2)CC1 | x | n | n | n | x
NC(Cc1ccc(Cl)cc1)c1csc(NC(=O)NCC2CCCCC2)n1 (centres undefined) | n | 25.1µM | n | u | n
Cc1ccc(-n2nc(C(=O)N3CCN(c4ccccc4)CC3)c(=O)n(C)c2=O)cc1 | x | n | n | n[9.22 µM] | x
CCc1ccc(-c2cc(C)no2)cc1S(=O)(=O)NCCc1ccccc1 | n | n | n | 13µM | n
Cc1ccc(-c2noc(C3CCCN(C(=O)c4c(F)cccc4F)C3)n2)cc1 (centres undefined) | n | n | n | n | n
COc1ccc(S(=O)(=O)NCc2cccn2Cc2cc(C)ccc2C)cc1OC | x | n | n | 35.5µM | x
CCn1ncc(Cl)c1C(=O)NC(=S)Nc1ccccc1Br | n | n | n | 5.6µM | n
COc1ccc(/C=C/C(=O)N2CCC(c3nc4ccccc4o3)CC2)cc1OC | x | u | n | 16µM | x
COc1cc2c(cc1OC)CN(c1nc(-c3cccnc3)nc3ccccc13)CC2 | n | n | n | 14.1µM | n
CCC(=O)N1CCN(c2ccc(Cl)cc2NC(=O)c2ccc3c(c2)OCCO3)CC1 | n | u | n | 25.1µM | n
CCCNC(=O)c1nnsc1S(=O)(=O)c1ccc(Cl)cc1 | n | n | n | 1.58µM | n
COCCNC(=O)/C(C#N)=C/C=C/c1ccccc1 | n | n | n | n | n
O=C1C=C(c2ccccc2)OC(c2ccccc2)O1 (centres undefined) | n | n | n | 13µM | n
O=[N+]([O-])c1ccc(/C=N/NC(=S)Nc2ccccc2)o1 | n | n | n | n | n
CC(OC(=O)c1ccccc1O)C(=O)Nc1ccc(Cl)cn1 (centres undefined) | n | n | n | n | n
COC(=O)Cc1c(C)c2ccc3c(c2oc1=O)CN(Cc1ccccc1OC)CO3 | x | n | n | n | x
Cc1cc(NC(=O)c2cccs2)cc(-c2nc3cc(Cl)ccc3o2)c1O | n | n | n | n | x
Cc1ccc(C)c(S(=O)(=O)N2CCN(c3nc(-c4cccnc4)nc4ccccc34)CC2)c1 | n | n | n | 15.8µM | n
CCn1c(COc2cccc3ccccc23)nnc1SCC(=O)OC1CCCCC1 | n | n | n | n | n
CCOC(=O)c1cc2c(=O)n3ccccc3nc2n(CC2CCCO2)c1=NC(=O)c1cccc(C(F)(F)F)c1 (centres undefined) | x | n | n | n | x
Nc1c(C(=O)N2CCN(c3ccccc3)CC2)nnn1Cc1ccc(Cl)cc1 | x | n | x | x | x
COc1ccc(-c2cc3ccc(O)c(CN4CCCC4)c3oc2=O)cc1 | x | n | n | n | x
Cn1c(=O)c(Cc2ccccc2)c(O)c2ccccc21 | n | n | n | n | n
SMILES | aSyn yeast inh | FUS suppressor | Abeta rescue | TDP43 rescue | pAkt inh
Cc1cccc(C)c1Nc1c(-c2ccccc2F)nc2cccc(C)n12 | n | n | n | u | x
CN1/C(=C\C(=O)CSc2nnc(N)s2)C(C)(C)c2ccccc21 | n | n | n | n[0.397 µM] | n
CCOc1ccccc1N(CC)C(=O)c1cc2c(=O)n(CC)c3ccccc3c2s1 | x | 32µM | n | n | x
O=[N+]([O-])c1ccc(CNc2cccc(Cl)c2)s1 | u | n | n | 17.8µM | n
Fc1cccc(CSc2nc(NCCc3ccccc3)c3ccccc3n2)c1 | x | n | n | n | x
Cc1oc(-c2ccccc2Cl)nc1CSCC(=O)N1CCCC1 | n | n | n | 13µM | n
COc1ccc([C@H]2CC(=O)C=C(c3cc(Cl)ccc3C)C2)cc1 | n | n | u | 20µM | n
CCc1sc(-c2cc3ccccc3oc2=O)nc1-c1ccc(C)cc1 | n | x | x | x | x
Fc1ccc(CNc2cc(-c3ccccc3)nc3nncn23)cc1 | x | u | n | 18µM | x
CCOC(=O)c1cc(-c2ccccc2)n(CCCC(=O)Nc2cc(C)ccc2OC)c1C | x | u | n | n | x
O=C(CCCn1c(=O)c2cccn2c2ccccc21)NCCc1ccc(Cl)cc1 | x | n | u | 25µM | x
